This is part of a sample that, as a whole, favours compounds with a hit. Of some 83,000 tested, about 20% had one in any assay.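 Percent growth is the endpoint: 0 to 100 indicates growth inhibition (40 means 60% inhibition), 0 means no net growth, and negative values indicate cell death.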 Values without a mark were called inactive. Active and inactive are the calls of the source. How the source made its calls: active means growth percent below 10; inactive means the rest.
System: HL-60(TB) leukemia
Assay: NCI-60 one-dose screen, 48 h (100 = growth as untreated, 0 = no growth, -100 = all killed)
Details: 10 µM unless noted

Going from COc1ccc(C(=O)COc2cccc(/C=C3\Oc4ccc5ccccc5c4C3=O)c2)cc1 to c1ccc2c(Nc3cccc4ccccc34)cccc2c1, the growth falls from 90.7% to 18.9%.

Going from CCOC(=O)c1ccc(N2C(=O)C(Cl)(c3ccccc3)C2c2ccco2)cc1 (stereo not given) to CC(=O)c1nn(-c2ccccc2)c(=Nc2ccccc2)cc1C, the growth rises from 66% to 106%.

Compared with COc1cc(C(=O)NNC(=O)c2ccccc2O)cc(OC)c1OC, COc1cc(-c2nc(C(=O)NCC(=O)O)nn2-c2ccc(Cl)cc2)cc(OC)c1OC is higher in growth: 80.4% for the first, 101% for the second.

First: N#Cc1c(-c2ccccc2)cc(-c2ccccc2)n(CCCCC(=O)O)c1=O
Second: N#Cc1c(-c2ccccc2)[nH]c2ncc(-c3ccccc3)n2c1=O
The growth of the first is higher: 102% for the first, 97.1% for the second.

Compared with O=C(CSc1nccc(Nc2ccc(S(=O)(=O)Nc3nccs3)cc2)n1)c1ccc(C(F)(F)F)cc1, CN(C)CN1CCN(c2ccc3nc(-c4ccc5nc(-c6ccc(C(F)(F)F)cc6)[nH]c5c4)[nH]c3c2)CC1 is lower in growth: 103% for the first, 59.6% for the second.

Compared with NC(=S)N/N=C/C(=O)O, CNC(=O)NN is lower in growth: 87.8% for the first, 64% for the second.

Compared with COc1cccc(CNc2cccc3cn[nH]c23)c1O, COc1ccc(C(=O)n2nc(-c3ccccc3)nc2N)cc1OC is lower in growth: 144% for the first, 80% for the second.

Going from Cc1ccc(N)cc1[N+](=O)[O-] to CC(=O)Oc1ccccc1C(=O)/C=C/c1cccc([N+](=O)[O-])c1, the growth falls from 96.5% to 17.3%.

Compared with CCN(CC)CCOc1ccccc1-n1c(C)ccc1-c1ccccc1, COc1ccc(CNC(=O)c2c(C)n([O-])c3ccccc3[n+]2=O)cc1 is higher in growth: 22.4% for the first, 101% for the second.

First: COc1ccc(COC(=O)CC(C)C)cc1
Second: CCOc1ccc(/C=C\C(=O)O)cc1
The growth of the first is higher: 99.7% for the first, 82.9% for the second.

Going from CC1=C(O)C(=O)CC1 to COc1cc2ncn3c(=O)c4c5c(sc4nc3c2cc1OC)CCCC5, the growth falls from 112% to 106%.

First: OC(c1cc(C(F)(F)F)nc2c(C(F)(F)F)cccc12)C1CCCCN1 (stereo not given)
Second: N#Cc1ccc(NC2c3ccccc3CC2O)cc1 (stereo not given)
The growth of the first is lower: 50.3% for the first, 78.7% for the second.

First: COc1nc(/C=C\Nc2ccc3c(c2)OCCOCCOCCOCCO3)nc(OC)n1
Second: CCOC(=O)C1=CSC2=NC3=C(CCC/C3=C\c3ccc(Cl)cc3)C(c3ccc(Cl)cc3)N12 (stereo not given)
The growth of the first is lower: 65.4% for the first, 79.7% for the second.

First: CCSc1ncnc2c1ncn2C1OC(CO)C(O)C1O (stereo not given)
Second: Ic1ccc(SSc2ccc(I)cc2)cc1
The growth of the first is lower: 20.2% for the first, 80.4% for the second.

In the case of COc1ccc(/C=C(/C(=O)N2CCN(c3ccccc3)CC2)c2cc(OC)c(OC)c(OC)c2)cc1O, the growth is reported as -34.5% (active).
In the case of COc1ccc(OC)c(Nc2nc3nonc3nc2Nc2cccc(Br)c2)c1, the growth is reported as -14.1% (active).
With CCCCCCCCSC1=CC(=O)C(OC)=C(OC)C1=O the growth was -10.5% (active).
For NCCCNc1nc2ccccc2c2c(=O)c3cc(Cl)ccc3sc12, the growth was -56.8% (active).
COc1ccc(-c2ccc3ncc4c(c3c2)n(-c2ccc(N3CCNCC3)c(C(F)(F)F)c2)c(=O)n4C)cn1 was tested, and the growth was -65.4% (active).
COc1ccc2c(-c3ccc(F)cc3)c(C#N)c(=NC(C)=O)oc2c1 was tested, and the growth was -17.4% (active).
With Cc1ccc(C(=O)c2sc3nc4c(cc3c2N)CCCC4)c(C)c1 the growth was -3.28% (active).
For COc1ccc(OC)c(/C=C2\COc3ccc(O)c(O)c3C2=O)c1, the growth was -11% (active).
For COc1ccc(Cn2cnc3cc(C(=O)Nc4cccc5ccccc45)ccc32)c(OC)c1, the growth was -33.3% [30 µM] (active).
In the case of CC1=NN(C(=O)c2nn(-c3ccc(Cl)cc3)cc2O)C(=O)C1, the growth is reported as 5.71% (active).
O=C(NCc1cccnc1)c1cc(-c2csc3c(=O)cc(N4CCOCC4)oc23)cc2c1OCCO2 was tested, and the growth was -35.1% (active).

C[C@H]1[C@H](C)CC[C@]2(COC(=O)CCC(=O)O)CC[C@]3(C)C(=CC[C@@H]4[C@@]5(C)CCCNC(C)(C)[C@@H]5CC[C@]43C)[C@H]12 was tested, and the growth was 49.3% [100 µM].
